{"source": "paper PMC5540273", "about": "(PLoS ONE, 2017);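 note: KINOMEscan kinase panel screen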"}
{"tested_on": "ERBB2", "conditions": "concentration: 1 μM,replicates: in singlicate; n = 1", "units": {"%Inh": "%"}}
{"smiles": "CNC(=O)c1ccccc1Nc1nc(Nc2cccc(CS(C)(=O)=O)c2)ncc1C.O=CO", "note": "[GSK1520489]", "%Inh": 92.1}
{"smiles": "O=C(Nc1n[nH]c2cc(-c3ccco3)ccc12)C1CC1", "note": "[SB-737447]", "%Inh": 0}
{"smiles": "CSc1nccc(-c2c(-c3ccc(F)cc3)ncn2CCCN2CCOCC2)n1.Cl", "note": "[SB-217146]", "%Inh": 7}
{"smiles": "COc1cccc(CNC(=O)NC2CCN(c3ccnc(Nc4cc(OC)c(OC)c(OC)c4)n3)C2)c1", "note": "(centres unmarked) [GSK1379765]", "%Inh": 17}
{"smiles": "Cn1cc(-c2cccc3c(N)c(C(N)=O)nnc23)cn1", "%Inh": 14}
{"smiles": "Cc1ccc(Nc2ccnc(Nc3ccc4c(c3)CS(=O)(=O)C4)n2)cc1O.Cl", "note": "[GW579362]", "%Inh": 17}
{"smiles": "CC(C(=O)NC1CCN(c2ccnc(Nc3ccc(F)cc3)n2)C1)c1ccc(Cl)cc1", "note": "(centres unmarked) [GSK1379713]", "%Inh": 25}
{"smiles": "COc1cc2c(Nc3ccc(NC(=O)c4ccccc4)cc3)ncnc2cc1OCCCN1CCOCC1", "note": "[GSK301329]", "%Inh": 72}
{"smiles": "N#Cc1cccc(C(=O)NC2CCN(c3ccnc(Nc4ccc(F)cc4)n3)C2)c1", "note": "(centres unmarked) [GSK1379708]", "%Inh": 9}
{"smiles": "CN1CCN(CCCNc2nccc(-c3c(-c4ccc(F)cc4)nn4cc(C(N)=O)ccc34)n2)CC1", "note": "[GW622475]", "%Inh": 24}
{"smiles": "O=C(Nc1cccc(C(F)(F)F)c1)c1cccc(Oc2ccc3nccn3n2)c1", "%Inh": 0}
{"smiles": "COC(=O)Nc1nc2cc(Oc3ccc(NC(=O)Nc4cc(C(F)(F)F)ccc4Cl)cc3)ccc2[nH]1.Cl", "note": "[GW697465]", "%Inh": 45}
{"smiles": "Cn1ccc2ncnc(Oc3ccc(NC(=O)Nc4ccnc(C(F)(F)F)c4)c(Cl)c3)c21", "%Inh": 20}
{"smiles": "Cc1cccc2c(-c3ccncc3)c(-c3ccc(F)cc3)nn12.Cl", "note": "[GW461487]", "%Inh": 1}
{"smiles": "COc1cccc(C2=C(Nc3cccc(Cl)c3)C(=O)NC2=O)c1", "note": "[SB-341556]", "%Inh": 0}
{"smiles": "OCCn1cc(-c2cnc3nnn(Cc4ccc5ncccc5c4)c3n2)cn1", "%Inh": 5}
{"smiles": "CC(=O)c1c(-c2ccncc2)[nH]c(-c2ccncc2)c1C", "note": "[GW493036]", "%Inh": 0}
{"smiles": "Cn1ccc2ncnc(Oc3ccc(NC(=O)Nc4cncc(C(F)(F)F)c4)c(Cl)c3)c21", "%Inh": 24}
{"smiles": "O=c1[nH]cc(-c2ccc(O)cc2)c2sc(-c3ccncc3)cc12", "note": "[GSK1033723]", "%Inh": 28}
{"smiles": "COC(=O)c1cccc(NC(=O)NC2CCN(c3ccnc(NCc4ccc(F)cc4)n3)CC2)c1", "note": "[GSK1379860]", "%Inh": 21}
{"smiles": "Cn1ccc2ncnc(Oc3ccc(NC(=O)Nc4cccc(C(F)(F)F)c4)c(F)c3)c21", "%Inh": 10}
{"smiles": "Cl.c1ccc(Oc2ccc(Nc3ccnc4cc(-c5ccc(CN6CCNCC6)o5)ccc34)cc2)nc1", "note": "[GW567142]", "%Inh": 92}
{"smiles": "CS(=O)(=O)c1cccc(CNc2nc(Nc3ccc4c(c3)[C@@H]3C[C@@H]4CNC3=O)ncc2C(F)(F)F)c1", "%Inh": 15}
{"smiles": "C[C@@H](Oc1cc(-n2cnc3ccc(-c4ccncc4)cc32)sc1C(N)=O)c1ccccc1Cl", "note": "[GSK483724]", "%Inh": 14}
{"smiles": "CCOC(=O)N1CCC(n2cnc(-c3ccc(F)cc3)c2-c2ccnc(N)n2)CC1", "note": "[SB-219952]", "%Inh": 5}
{"smiles": "Cn1ccc2ncnc(Oc3ccc(NC(=O)Nc4cc(C(C)(C)C)on4)c(Cl)c3)c21", "%Inh": 81}
{"smiles": "Cc1n[nH]c2cc(Nc3ccnc(Nc4cccc(CN5CCOCC5)c4)n3)ccc12", "note": "[GW682569]", "%Inh": 27}
{"smiles": "NC(=O)c1ccc(-c2cc3ncnc(SCC(=O)O)c3s2)cc1", "%Inh": 33}
{"smiles": "Cc1ccc(CC(=O)N2CCc3cc(-c4cn(C)c5ncnc(N)c45)ccc32)cc1", "note": "[GSK2634758]", "%Inh": 0}
{"smiles": "COc1ccc(Nc2nccc(N3CCC(NC(=O)c4cccc(C#N)c4)C3)n2)cc1", "note": "(centres unmarked) [GSK1379730]", "%Inh": 0}
{"smiles": "Cn1ccc2ncnc(Oc3ccc(NC(=O)Nc4cccc(C(F)(F)F)c4)c(Cl)c3)c21", "%Inh": 29}
{"smiles": "O=C(Nc1ccccc1)c1cccc(Oc2ccc3nccn3n2)c1", "%Inh": 0}
{"smiles": "Cn1ccc2ncnc(Oc3ccc(NC(=O)Nc4cnn(C(C)(C)C)c4)c(Cl)c3)c21", "%Inh": 31}
{"smiles": "CCn1c(-c2nonc2N)nc2cncc(CNC3CCNCC3)c21.Cl", "note": "[SB-747651]", "%Inh": 21}
{"smiles": "COc1cc2nccc(Nc3ccc(Oc4ccccc4)cc3)c2cc1OC.Cl", "note": "[GI261656]", "%Inh": 80}
{"smiles": "Cl.Cl.NC[C@H](CC1CCCCC1)NC(=O)c1ccc(-c2ccnc3[nH]ccc23)s1", "note": "[GSK1581428]", "%Inh": 22}
{"smiles": "Cc1cccc(-c2nc(Nc3ccncc3)c3sccc3n2)n1", "note": "[GW869641]", "%Inh": 29}
{"tested_on": "ERBB3", "conditions": "concentration: 1 μM,replicates: in singlicate; n = 1", "units": {"%Inh": "%"}}
{"smiles": "CNC(=O)c1ccccc1Nc1nc(Nc2cccc(CS(C)(=O)=O)c2)ncc1C.O=CO", "note": "[GSK1520489]", "%Inh": 3}
{"smiles": "O=C(Nc1n[nH]c2cc(-c3ccco3)ccc12)C1CC1", "note": "[SB-737447]", "%Inh": 0}
{"smiles": "CSc1nccc(-c2c(-c3ccc(F)cc3)ncn2CCCN2CCOCC2)n1.Cl", "note": "[SB-217146]", "%Inh": 0}
{"smiles": "COc1cccc(CNC(=O)NC2CCN(c3ccnc(Nc4cc(OC)c(OC)c(OC)c4)n3)C2)c1", "note": "(centres unmarked) [GSK1379765]", "%Inh": 28}
{"smiles": "Cn1cc(-c2cccc3c(N)c(C(N)=O)nnc23)cn1", "%Inh": 27}
{"smiles": "Cc1ccc(Nc2ccnc(Nc3ccc4c(c3)CS(=O)(=O)C4)n2)cc1O.Cl", "note": "[GW579362]", "%Inh": 34}
{"smiles": "CC(C(=O)NC1CCN(c2ccnc(Nc3ccc(F)cc3)n2)C1)c1ccc(Cl)cc1", "note": "(centres unmarked) [GSK1379713]", "%Inh": 0}
{"smiles": "COc1cc2c(Nc3ccc(NC(=O)c4ccccc4)cc3)ncnc2cc1OCCCN1CCOCC1", "note": "[GSK301329]", "%Inh": 0}
{"smiles": "N#Cc1cccc(C(=O)NC2CCN(c3ccnc(Nc4ccc(F)cc4)n3)C2)c1", "note": "(centres unmarked) [GSK1379708]", "%Inh": 0}
{"smiles": "CN1CCN(CCCNc2nccc(-c3c(-c4ccc(F)cc4)nn4cc(C(N)=O)ccc34)n2)CC1", "note": "[GW622475]", "%Inh": 0}
{"smiles": "O=C(Nc1cccc(C(F)(F)F)c1)c1cccc(Oc2ccc3nccn3n2)c1", "%Inh": 40}
{"smiles": "COC(=O)Nc1nc2cc(Oc3ccc(NC(=O)Nc4cc(C(F)(F)F)ccc4Cl)cc3)ccc2[nH]1.Cl", "note": "[GW697465]", "%Inh": 25}
{"smiles": "Cn1ccc2ncnc(Oc3ccc(NC(=O)Nc4ccnc(C(F)(F)F)c4)c(Cl)c3)c21", "%Inh": 0}
{"smiles": "Cc1cccc2c(-c3ccncc3)c(-c3ccc(F)cc3)nn12.Cl", "note": "[GW461487]", "%Inh": 0}
{"smiles": "COc1cccc(C2=C(Nc3cccc(Cl)c3)C(=O)NC2=O)c1", "note": "[SB-341556]", "%Inh": 0}
{"smiles": "OCCn1cc(-c2cnc3nnn(Cc4ccc5ncccc5c4)c3n2)cn1", "%Inh": 0}
{"smiles": "CC(=O)c1c(-c2ccncc2)[nH]c(-c2ccncc2)c1C", "note": "[GW493036]", "%Inh": 17}
{"smiles": "Cn1ccc2ncnc(Oc3ccc(NC(=O)Nc4cncc(C(F)(F)F)c4)c(Cl)c3)c21", "%Inh": 0}
{"smiles": "O=c1[nH]cc(-c2ccc(O)cc2)c2sc(-c3ccncc3)cc12", "note": "[GSK1033723]", "%Inh": 0}
{"smiles": "COC(=O)c1cccc(NC(=O)NC2CCN(c3ccnc(NCc4ccc(F)cc4)n3)CC2)c1", "note": "[GSK1379860]", "%Inh": 8}
{"smiles": "Cn1ccc2ncnc(Oc3ccc(NC(=O)Nc4cccc(C(F)(F)F)c4)c(F)c3)c21", "%Inh": 24}
{"smiles": "Cl.c1ccc(Oc2ccc(Nc3ccnc4cc(-c5ccc(CN6CCNCC6)o5)ccc34)cc2)nc1", "note": "[GW567142]", "%Inh": 97}
{"smiles": "CS(=O)(=O)c1cccc(CNc2nc(Nc3ccc4c(c3)[C@@H]3C[C@@H]4CNC3=O)ncc2C(F)(F)F)c1", "%Inh": 0}
{"smiles": "C[C@@H](Oc1cc(-n2cnc3ccc(-c4ccncc4)cc32)sc1C(N)=O)c1ccccc1Cl", "note": "[GSK483724]", "%Inh": 0}
{"smiles": "CCOC(=O)N1CCC(n2cnc(-c3ccc(F)cc3)c2-c2ccnc(N)n2)CC1", "note": "[SB-219952]", "%Inh": 21}
{"smiles": "Cn1ccc2ncnc(Oc3ccc(NC(=O)Nc4cc(C(C)(C)C)on4)c(Cl)c3)c21", "%Inh": 5}
{"smiles": "Cc1n[nH]c2cc(Nc3ccnc(Nc4cccc(CN5CCOCC5)c4)n3)ccc12", "note": "[GW682569]", "%Inh": 12}
{"smiles": "NC(=O)c1ccc(-c2cc3ncnc(SCC(=O)O)c3s2)cc1", "%Inh": 0}
{"smiles": "Cc1ccc(CC(=O)N2CCc3cc(-c4cn(C)c5ncnc(N)c45)ccc32)cc1", "note": "[GSK2634758]", "%Inh": 10}
{"smiles": "COc1ccc(Nc2nccc(N3CCC(NC(=O)c4cccc(C#N)c4)C3)n2)cc1", "note": "(centres unmarked) [GSK1379730]", "%Inh": 0}
{"smiles": "Cn1ccc2ncnc(Oc3ccc(NC(=O)Nc4cccc(C(F)(F)F)c4)c(Cl)c3)c21", "%Inh": 5}
{"smiles": "O=C(Nc1ccccc1)c1cccc(Oc2ccc3nccn3n2)c1", "%Inh": 39}
{"smiles": "Cn1ccc2ncnc(Oc3ccc(NC(=O)Nc4cnn(C(C)(C)C)c4)c(Cl)c3)c21", "%Inh": 9}
{"smiles": "CCn1c(-c2nonc2N)nc2cncc(CNC3CCNCC3)c21.Cl", "note": "[SB-747651]", "%Inh": 8}
{"smiles": "COc1cc2nccc(Nc3ccc(Oc4ccccc4)cc3)c2cc1OC.Cl", "note": "[GI261656]", "%Inh": 99.6}
{"smiles": "Cl.Cl.NC[C@H](CC1CCCCC1)NC(=O)c1ccc(-c2ccnc3[nH]ccc23)s1", "note": "[GSK1581428]", "%Inh": 0}
{"smiles": "Cc1cccc(-c2nc(Nc3ccncc3)c3sccc3n2)n1", "note": "[GW869641]", "%Inh": 29}
